Screen size: about 310,000 compounds; about 14,000 (4.5%) showed an effect of 50% or more. Effects have a minus sign here. What follows is part of a selection rich in strong results, with near analogues and random picks from the rest.
What follows are molecules tested against human ether-à-go-go-related gene (hERG) potassium channel (human, UniProt Q12809) (assay: primary screen, population patch clamp on CHO cells stably expressing hERG; higher = less effect of the substance).
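Further: peak tail current of the secondary pulse compared with the same well before compound.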

Chain of human ether-à-go-go-related gene (hERG) potassium channel (Q12809 whole entry, looked up): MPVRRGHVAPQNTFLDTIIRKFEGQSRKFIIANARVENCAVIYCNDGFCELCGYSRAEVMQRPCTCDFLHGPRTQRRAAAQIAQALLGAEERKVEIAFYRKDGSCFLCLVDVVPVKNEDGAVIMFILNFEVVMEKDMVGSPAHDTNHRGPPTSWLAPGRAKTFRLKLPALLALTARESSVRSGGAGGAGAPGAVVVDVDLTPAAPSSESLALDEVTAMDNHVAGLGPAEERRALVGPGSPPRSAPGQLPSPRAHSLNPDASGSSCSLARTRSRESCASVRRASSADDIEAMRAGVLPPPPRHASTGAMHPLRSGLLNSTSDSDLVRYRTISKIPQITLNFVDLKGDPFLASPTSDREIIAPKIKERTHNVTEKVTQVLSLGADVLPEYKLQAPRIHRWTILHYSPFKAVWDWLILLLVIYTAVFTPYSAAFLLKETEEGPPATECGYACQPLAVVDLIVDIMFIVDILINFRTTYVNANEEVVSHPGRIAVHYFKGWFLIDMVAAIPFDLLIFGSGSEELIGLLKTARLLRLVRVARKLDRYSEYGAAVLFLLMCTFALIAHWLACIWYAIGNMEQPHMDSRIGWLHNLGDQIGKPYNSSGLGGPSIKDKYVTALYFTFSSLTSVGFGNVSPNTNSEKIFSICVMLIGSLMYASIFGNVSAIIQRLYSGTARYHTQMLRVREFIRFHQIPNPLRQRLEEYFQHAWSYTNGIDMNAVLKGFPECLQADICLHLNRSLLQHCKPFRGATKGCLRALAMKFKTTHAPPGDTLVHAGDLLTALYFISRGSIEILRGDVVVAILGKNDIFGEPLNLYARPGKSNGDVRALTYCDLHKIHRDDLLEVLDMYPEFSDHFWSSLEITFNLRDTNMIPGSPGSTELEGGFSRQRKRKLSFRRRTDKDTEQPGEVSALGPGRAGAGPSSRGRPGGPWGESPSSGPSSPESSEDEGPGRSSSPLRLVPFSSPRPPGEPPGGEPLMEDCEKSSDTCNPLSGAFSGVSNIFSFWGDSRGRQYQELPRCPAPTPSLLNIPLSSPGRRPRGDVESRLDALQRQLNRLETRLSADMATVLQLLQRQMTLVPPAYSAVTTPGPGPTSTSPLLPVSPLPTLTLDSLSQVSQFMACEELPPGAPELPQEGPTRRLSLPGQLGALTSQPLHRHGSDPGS

Compound	hERG current change (%, negative = inhibition) at 10uM [%]
Nc1nc(N)nc(-c2cc(O)ccc2O)n1	10.3
CC(C)OC(=O)CC(=O)CSc1nc2c(cc1C#N)CCCCCC2	-4.33
COc1ccc(-c2cc(=Nc3c(C)n(C)n(-c4ccccc4)c3=O)c3ccccc3o2)cc1	-68.1
COc1ccccc1-c1nnc(C2CCN(S(=O)(=O)c3cccc([N+](=O)[O-])c3)CC2)o1	-57.6
CC1CCC2C(=O)N(c3ccc(NC4CCCCC4)c([N+](=O)[O-])c3)C(=O)C2C1 (stereo not drawn)	1.71
COc1ccccc1NC(=O)CN1CCN(C(=O)c2ccco2)CC1	-22
Cc1ccc2nsnc2c1S(=O)(=O)N1CCN(C(=O)C2CCCO2)CC1 (stereo not drawn)	2.61
c1ccc(CN2CCN(c3nc4ccccc4s3)CC2)cc1	11.8
O=S(=O)(N1CCOCC1)N1CCN(c2ccccc2F)CC1	-8.17
COc1ccc(CN2CCN(CC3CC3)CC2CCO)c(C)c1C (stereo not drawn)	-0.714
Oc1ccc(Nc2nnc(-c3ccc(O)cc3)c3ccccc23)cc1	24.3
Cc1c(C(=O)Nc2ccc(S(=O)(=O)Nc3ncccn3)cc2)oc2ccc(Cl)cc12	-17.4
CCCN(CCC)CC(O)CN(c1cc([N+](=O)[O-])ccc1OC)S(=O)(=O)c1ccccc1.Cl (stereo not drawn)	-60.4
Fc1ccc(-c2csc(/C=C/c3ccc4c(c3)OCO4)n2)cc1	13.2
CCCCN(Cc1ccco1)C(=O)Cn1ncc2c(=O)oc3ccc(C)cc3c21	13.2
C=CCOc1c(CNc2ccc(S(N)(=O)=O)cc2)cccc1OC	2.97
Cc1cc(C)c(C)c(S(=O)(=O)Nc2ccccc2C(=O)NCCCN2CCOCC2)c1C	-88.5
O=C(c1ccc(-n2cncn2)c([N+](=O)[O-])c1)N1CCN(S(=O)(=O)c2ccc(Br)cc2)CC1	-67.5
CCOC(=O)Cc1csc(NC(=O)Cc2ccc(Cl)cc2)n1	-15.1
COc1ccc(C2c3ccc4ccccc4c3Oc3ncn(CCO)c(=N)c32)cc1OC (stereo not drawn)	-45.7
CCOc1cc(CNCc2ccccn2)cc(Cl)c1OCC.Cl	-0.796
CCc1nnc(NC(=O)C2CC(=O)N(CCc3ccc(F)cc3)C2)s1 (stereo not drawn)	4.54
COc1ccc2c(c1)[C@H]1[C@H](CO2)[C@H](c2ccccc2)[C@]2(C)C(=O)N(CC3CCCO3)CC(=O)N12 (stereo partly drawn)	-2.94

Compound	hERG current change (%, negative = inhibition) at 10uM [%]
COC(CNC(=O)c1ccc2c3c(onc13)-c1ccccc1C2=O)OC	-1.15
Cc1cccc(NC(=S)NCCN2CCOCC2)c1C	13.9
CCc1nnc(NC(=O)CSc2nnc(-c3ccoc3C)n2-c2cccc(C)c2)s1	-58.3
Cc1ccc(C(=O)Nc2nnc(SCC(=O)N3CCCc4ccccc43)s2)cc1	7.27
O=C(Cn1nc(C(=O)O)c2ccccc2c1=O)NCC1CCCO1 (stereo not drawn)	20
O=C1CC2(CCCCC2)Oc2ccc(F)cc21	-4.03
COc1ccc(N2CCN(C(CNC(=O)c3ccc4c(c3)OCO4)c3cccnc3)CC2)cc1 (stereo not drawn)	-16.2
COC(=O)C1=C(N)Oc2cc(C)n(C)c(=O)c2C1c1ccc(Cl)cc1 (stereo not drawn)	6.7
CCc1cc2c(N3CCCCC3)ncnc2s1.Cl	-7.21
O=C(CN1CCCCC1)Nc1cccc(Oc2ccccc2)c1	-50.7
O=C(NN1C(=O)c2ccccc2NC1c1cccnc1)c1ccc([N+](=O)[O-])cc1 (stereo not drawn)	-37.5
COCc1ccc(CN2CCC(n3nccc3NC(=O)CCCc3ccccc3)CC2)o1	21.5
CCn1cc(CN2CCc3c([nH]c4ccccc34)C2c2cccc(O)c2)c(C)n1 (stereo not drawn)	-18.8
N#CC1=C(SCC(=O)c2cc3ccccc3oc2=O)NC(=O)C(C#N)C12CCCC2 (stereo not drawn)	-54.5
Cc1cccn2c(=O)c3cc(C(=O)NCCN4CCOCC4)c(=N)n(Cc4cccnc4)c3nc12	-18.4
O=C(CSc1ncn[nH]1)NC12CC3CC(CC(C3)C1)C2	-5.91
CCOCCCNCc1cccc(OCc2ccc(F)cc2)c1	-50.1
O=C(CSCc1ccc([N+](=O)[O-])cc1)N/N=C/c1cccnc1	-60.2
COc1ccccc1C(=O)C1CCCN(C(=O)C2CCCC2)C1 (stereo not drawn)	-6.06
Nc1ccc(C(=O)N2CCN(S(=O)(=O)c3ccc(Br)cc3)CC2)cc1[N+](=O)[O-]	-26.9
CCCNS(=O)(=O)c1ccc(CCC(=O)N2CCOCC2)cc1	3.77
COc1ccc(N2CCN(C(=O)C34CCC(C)(C(=O)C3)C4(C)C)CC2)cc1 (stereo not drawn)	-0.453
CC(NC(=O)[C@H](C)NC(=O)c1ccco1)c1ccc(S(N)(=O)=O)cc1 (stereo partly drawn)	18.9

Compound	hERG current change (%, negative = inhibition) at 10uM [%]
CN(C)c1ccc(-c2nc3ccccc3n2C)cc1	-49.9
CCCOC(=O)c1[nH]c2c(c1C)C(=O)CC(c1ccc(OC)c(OC)c1)C2 (stereo not drawn)	-4.07
COc1ccc(CCNC(=O)c2cc(=O)n(C)c(=O)n2C)cc1OC	-0.242
Cc1cc(C)n2cc(CSc3nnnn3-c3ccccc3)nc2n1	-56.3
CCCOc1ccc(C(C)=O)cc1CN1CCOCC1.Cl	2.99
COc1ccc(C(C)(C)C)cc1NC(=O)COC(=O)c1nc2nccc(C)n2n1	3.17
Cc1ccc(C)c(S(=O)(=O)N/N=C/c2ccc(N(C)C)cc2)c1	16.1
Cl.Nc1nc(N2CCN(C/C=C/c3ccccc3)CC2)nc2ccccc12	-67.7
CCC(C)(C)NC(=O)CN(Cc1ccc(OC)cc1)C(=O)CCC(=O)Nc1nccs1	-4.32
CN(C)CCOC(c1ccc(Cl)cc1)c1ccccn1.O=C(O)/C=C/C(=O)O (stereo not drawn)	-43
FC(F)(F)c1cccc(-c2noc(CN3CCOCC3)n2)c1	6.74
O=C(COc1ccc(Cl)cc1)NCC(=O)N1CCC2(CC1)NCCc1[nH]cnc12	7.16
CCOC(=O)N1CCN(C(=O)c2cccn3c(=O)c4cc(Br)ccc4nc23)CC1	-68.2
O=C1C(NS(=O)(=O)c2cccs2)=C(N2CCOCC2)C(=O)c2ccccc21	-40.8
CCCC(c1nnnn1Cc1ccccc1)N1CCC(C(N)=O)CC1.Cl (stereo not drawn)	-3.44
CCCCCc1cc(=O)oc2c(C(CCN(CC)CC)c3ccc(N(C)C)cc3)c(OC)cc(OC)c12 (stereo not drawn)	-33.6
COc1cc2c(cc1OC)CN(c1nc(CN3CCCCC3)nc3sc4c(c13)CCCC4)CC2	-81.2
COc1ccc(CNC(=O)C2CCCN(Cc3nc(-c4cccc(C)c4)oc3C)C2)cc1 (stereo not drawn)	-63.8
COc1cc(/C=N/Nc2nc(=O)[nH]nc2C)ccc1O	4.93
COc1ccc(CN2CCC(n3nccc3NC(=O)C3CCCC3)CC2)cc1	-68.9
C#Cc1ccc([C@H]2C=C(C(=O)N3CCOCC3)O[C@@H](OCC)[C@@H]2CCCO)cc1	6.65
Cc1c(C(=O)O)oc2ccc(S(=O)(=O)NCCC3=CCCCC3)cc12	0.629
COc1ccccc1CCCNC(=O)C1CCC(=O)N(CCc2cccc(F)c2)C1 (stereo not drawn)	-19.1

Compound	hERG current change (%, negative = inhibition) at 10uM [%]
CCc1cc2c(N3CCN(c4nnc(CC)s4)CC3)ncnc2s1.Cl	-67.6
Cc1cc(NCC(C)C)n2ncnc2n1	14
COC(=O)c1ccc2c(c1)S(=O)(=O)NC(=NCCCN1CCOCC1)S2.Cl	-1
Cn1cnnc1SCc1ccc(C(=O)N/N=C/c2cccs2)cc1	4.87
CCn1c(SCc2nc(-c3ccccc3)no2)nnc1-c1ccco1	-36.3
Cc1ccccc1CNC(=O)CN(c1cccc([N+](=O)[O-])c1)S(C)(=O)=O	6.08
COc1ccc(C(=O)Nc2nnc(S(=O)(=O)N3CCOCC3)s2)cc1	-3.02
O=S(=O)(NCC1(N2CCOCC2)CCCCC1)c1ccc(Cl)cc1C(F)(F)F	-0.581
COc1ccc(CNC(=O)C(=O)N2CCC3(CC2)OCCN3S(=O)(=O)c2ccc(C)cc2)cc1	-29.9
COc1ccc(OC)c(CCNC(=O)C(C)n2nc(C)c3c(C)n(-c4ccc(C)cc4)nc3c2=O)c1 (stereo not drawn)	-53.2
COCCN1CCC(CNCc2cn[nH]c2-c2ccc(C)c(C)c2)C1 (stereo not drawn)	-3.39
O=S(=O)(c1ccccc1)N1CCC(n2nnc3cc(F)ccc32)CC1	-27.7
CC(C)=C(NC(=O)c1ccco1)C(=O)NCCc1nc2ccccc2[nH]1	1.12
Cc1nc(C)c(C(=O)N2CCCC(C(=O)c3ccc(Cl)cc3C)C2)s1 (stereo not drawn)	-23
Cc1ccc(CNC(=O)C2CCN(S(=O)(=O)N3CCCCC3)CC2)cc1	-11.4
COc1ccc(C)cc1NC(=O)CCNS(=O)(=O)c1cccc(C(F)(F)F)c1	-27.6
CC(C)Cn1c(N)c(C(=O)COC(=O)C2=COCCO2)c(=O)n(C)c1=O	14.1
COc1ccc2c(c1)[nH]c1c(=O)n(CCCn3ccnc3)cnc12	-35.1
O=C(CNC(=O)c1ccco1)N/N=C/c1cccs1	14.9
O=C(c1ccco1)N1CCC(c2nc(-c3ccccc3Cl)no2)CC1	-11.5
Cc1nc(NC(=O)/C=C/c2ccccc2)sc1C(=O)Nc1ccccc1Cl	13.3
